Measurements published in PubChem BioAssay (NCI).
The panel holds about 83,000 compounds, 20% with a hit somewhere; the sample as a whole holds those more often.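 Assay: single dose, 48 h. Readout: percent growth (0 = no net growth; negative = cell death). Active: <10.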 Unmarked numbers belong to inactive results. The source made the active and inactive calls.

Experiments:
Assay in all cases: NCI-60 one-dose screen, 48 h (100 = growth as untreated, 0 = no growth, -100 = all killed)
Details in all cases: 10 µM unless noted
K-562 leukemia = tested on: K-562 leukemia
MALME-3M melanoma = tested on: MALME-3M melanoma
MDA-MB-231 breast = tested on: MDA-MB-231 breast
RXF 393 renal = tested on: RXF 393 renal
SF-268 CNS = tested on: SF-268 CNS
SF-295 CNS = tested on: SF-295 CNS
SF-539 CNS = tested on: SF-539 CNS
UACC-257 melanoma = tested on: UACC-257 melanoma
M14 melanoma = tested on: M14 melanoma
HCT-15 colon = tested on: HCT-15 colon
HT29 colon = tested on: HT29 colon
SNB-75 CNS = tested on: SNB-75 CNS
SNB-19 CNS = tested on: SNB-19 CNS
U251 CNS = tested on: U251 CNS
PC-3 prostate = tested on: PC-3 prostate
SK-MEL-5 melanoma = tested on: SK-MEL-5 melanoma
UACC-62 melanoma = tested on: UACC-62 melanoma
LOX IMVI melanoma = tested on: LOX IMVI melanoma
SK-MEL-28 melanoma = tested on: SK-MEL-28 melanoma
SK-MEL-2 melanoma = tested on: SK-MEL-2 melanoma

SMILES	growth (K-562 leukemia)	growth (MALME-3M melanoma)	growth (MDA-MB-231 breast)	growth (RXF 393 renal)	growth (SF-268 CNS)	growth (SF-295 CNS)	growth (SF-539 CNS)	growth (UACC-257 melanoma)	growth (M14 melanoma)	growth (HCT-15 colon)	growth (HT29 colon)	growth (SNB-75 CNS)	growth (SNB-19 CNS)	growth (U251 CNS)	growth (PC-3 prostate)	growth (SK-MEL-5 melanoma)	growth (UACC-62 melanoma)	growth (LOX IMVI melanoma)	growth (SK-MEL-28 melanoma)	growth (SK-MEL-2 melanoma)
O=C(CN1C(=O)/C(=C/c2ccccc2)SC1=S)N1CCOCC1	77.4%	83.6%	95.2%	105%	102%	103%	95.8%	95.8%	88.5%	88.2%	112%	98.9%	99%	102%	108%	97%	93.4%	-34.9% (active)	96.5%	125%
N/C(=N\c1nc2c(Cl)cc(Cl)cc2s1)C(Cl)(Cl)Cl	71.3%	91.7%	38.4%	53.7%	75.7%	11.3%	44.5%	78.1%	93.3%	57.5%	8.65% (active)	7.23% (active)	46.8%	21%	37.5%	87%	40.3%	1.92% (active)	54.9%	
Nc1ncc(-c2ccc3ncnc(N4CCc5cc(F)c(Cl)cc54)c3c2)cc1CO	7.76% (active)	-25.8% (active)	17%	-26.6% (active)	8.31% (active)	-11.5% (active)	-17.8% (active)	9.34% (active)	-3.69% (active)	5.51% (active)	12.7%	-28.6% (active)	19.1%	18.8%	8.02% (active)	-72.4% (active)	-60.5% (active)	7.2% (active)	-4.29% (active)	-63.4% (active)
OC1CCN(CCCOc2c3ccccc3nc3c2oc2ccccc23)CC1	6.75% (active)	-32.6% (active)	-31.5% (active)	-43.1% (active)	2.44% (active)	-14.7% (active)	-12.5% (active)	-17.7% (active)	-71.8% (active)	-8.3% (active)	3.65% (active)	-1.06% (active)	0.345% (active)	4.21% (active)	-1.48% (active)	-69.1% (active)	-57.8% (active)	-63.3% (active)	-2.42% (active)	
Nc1cc(-c2c[nH]c3ccc(Cl)cc23)nc2cc(-c3c[nH]c4ccc(Cl)cc34)nn12	4.93% (active)	90.6%	49.3%	75%	54%	33.6%	65.5%	83.9%	48.6%	11.1%	0.992% (active)	71.9%	70.5%	9.85% (active)	36.4%	70.9%	70.4%	-5.92% (active)	80.8%	71.6%
[Cl][Ru].c1ccc(-c2cc(-c3ccccn3)nc(-c3ccccn3)c2)cc1.c1ccc(-c2ccnc3c2ccc2c(-c4ccccc4)ccnc23)cc1	1.44% (active)	-34.3% (active)	-48.4% (active)	-39% (active)	13.8%	-23.1% (active)	-20.5% (active)	-28.7% (active)	-57.1% (active)	45.8%	-47.6% (active)	-20% (active)	12.2%	-54.8% (active)	-7.82% (active)	-94.9% (active)	-68% (active)	-71.4% (active)	-73.5% (active)	
COc1ccc(NC(=O)c2sc3nc(-c4cnccn4)cc(-c4cccs4)c3c2N)cc1	54.5%	86.5%	79.7%	31.7%	81%	84%	-14.2% (active)	85.1%	81.2%	66.5%	20.8%	67.1%	93.6%	55.5%	82.7%	59.4%	32.7%	18.4%	84.3%	
N[C@@H](Cc1cn(-c2c3ccccc3nc3ccccc23)nn1)C(=O)O	88%	103%	97.4%	114%	101%	105%	90.8%	106%	107%	85.4%	107%	96.7%	93.2%	103%	99.2%	101%	93.5%	106%	100%	130%
